Pf growth 96h: inhibits malaria parasite growth, 96 h; P. falciparum luciferase reporter growth, 96 h; Potency, µM (titrated, usually from 28.7 µM), for inactives: at the top dose activity change, negative = inhibition, actives largely listed as inhibitors; actives 6.9% (n = 320,000); note: potency is the fitted concentration of half-maximal effect; % is set by controls: 0 for no effect and ±100 for the full control effect
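Luminescence readout: decreased luciferase signal marks inhibited growth of reporter-expressing P. falciparum in infected red cells (2% hematocrit, 0.05% parasitemia final), exposed to compound two generations (96 h, 37 C, 5% CO2).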
Shiga inhibitor: inhibitors of Shiga toxin in Vero cells; actives 9.2% (n = 290,000); AID 2315; Vero cells, Shiga toxin protein synthesis inhibition reporter; inhibition, % at 38.7 µM; in the data active = inhibition mostly above about 28%, no sharp cut-off; inactive = mostly below about 43%; note: 0% is about no effect
Cycloheximide cs: counter-screen for Shiga toxin inhibitors: cycloheximide protein synthesis inhibition; cell reporter, cycloheximide protein synthesis inhibition counterscreen; max response, %; actives 12% (n = 300,000); AID 2314; in the data active = max response mostly above about 13%, no sharp cut-off; inactive = mostly below about 14%; note: read at 38.3 µM for the half of the compounds with a filed dose; 0% is about no effect
Pf growth 48h: P. falciparum growth inhibition at 48 hours (one generation). actives 5.9% (n = 310,000). AID 504832. P. falciparum luciferase growth in erythrocytes, 48 h. Potency, µM (titrated, usually from 28.7 µM), for the others: at the top dose activity change, negative = inhibition, most hits filed as inhibitors; note: potency is the fitted concentration of half-maximal effect; % is set by controls: 0 for no effect and ±100 for the full control effect
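Compounds are pin-transferred into medium, infected erythrocytes (2% hematocrit, 0.1% parasitemia final) are added, and plates sit one parasite generation at 37 C in 5% CO2. Detection reagent is then added and luminescence measured.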
Starred values were filed as active, the others as inactive; ? = inconclusive; . = no result given; [ ] = remark or other dose. Only some compounds are listed: those with a hit (about 21% of all), similar ones and a draw of the others. Unless noted, calls come from the whole dose curve; as a rule, active = well fitted inhibition curve with a large enough effect; inconclusive = small, poorly fitted or top-dose-only effect, or another doubt; inactive = no such curve, though single readings can be large or run the other way.

SMILES	Pf growth 96h	Shiga inhibitor	Cycloheximide cs	Pf growth 48h
Cc1ccc(Nc2nc(N)nc(CN3CCCCCC3)n2)c(C)c1	9.7%	-7.1	-2.7	?
O=S(=O)(Nc1ccc(N2CCCCC2)cc1)c1cccs1	.	59.8*	41.2*	21.5%
CN1N=C2c3ccccc3CCC2C1c1ccc(Cl)cc1 (stereo not given)	1.47µM*	71.9*	35.0*	?
COc1cc(-c2nnc(SCC3(c4ccccc4)OCCO3)o2)cc(OC)c1OC	5.22µM*	10.8	1.1	13.1µM*
CN(CC(=O)N1CCOCC1)S(=O)(=O)c1ccc2ccccc2c1	?	.	-1.6	3.1%
CCC(C)c1ccc(OCc2ccc(C(=O)OC)o2)cc1 (stereo not given)	301.4%	148.8*	101.3*	116.7%
O=C(COc1ccc2ccccc2c1Br)NCc1ccccn1	2.6%	57.4*	23.2*	33.5%
COc1ccccc1C(=O)COC(=O)CNS(=O)(=O)c1ccc(C)c(C)c1	19.1%	.	.	10.9%
Cc1ccc(N2C(=O)NC(=O)C(CCc3ccccn3)(Cc3cccc(Cl)c3Cl)C2=O)cc1 (stereo not given)	2.33µM*	13.0	-1.9	-15.2%
CC1(NC(=O)CCNC(=O)c2ccc(C(C)(C)C)cc2)CCS(=O)(=O)C1 (stereo not given)	4.3%	.	.	2.7%
CCCOc1cccc(C(=O)Nc2cccc3ncccc23)c1	?	-6.6	-0.7	-3.4%
CC[C@@]12C(=O)N(c3cccc(Br)c3)C(=O)N1[C@H](c1ccc(Cl)cc1)[C@@H]1C(=O)N(C3CCCCC3)C(=O)[C@@H]12	8.28µM*	-1.1	-1.4	?
C[C@H](NC(=O)[C@H](Cc1ccccc1)n1c(=O)[nH]c2ccccc2c1=O)C(=O)N1CCC(C(=O)O)CC1	?	-6.5	-4.4	-2.2%
O=c1oc(Nc2ccccc2F)nc2ccccc12	227.3%	52.5*	33.6*	62.1%
CC(/C=C/c1ccc2c(c1)OCO2)=N/NC(=O)c1cccnc1	39.1%	62.0*	23.4*	35.9%
CCOC(=O)c1[nH]c(=O)[nH]c1CNc1ccccc1C#N	-21.7%	.	-1.6	20.8%
CC(=O)/C(=N\Nc1ccccc1)Sc1nncn1C	4.2%	6.0	-3.6	24.1%
O=C(Cn1cc(C(F)(F)F)ccc1=O)N1CCN(S(=O)(=O)c2ccc(Cl)cc2)CC1	?	12.5	-1.8	2.94µM*
CCN(CC(=O)Nc1c(F)cccc1F)C(=O)CCNC(=O)c1ccco1	14.1%	.	.	?
Cc1ccc(NC(=O)Cn2c(=O)oc3cc(S(=O)(=O)N4CCC(C)CC4)ccc32)cc1C	24.5%	-4.4	-5.3	.
Cc1cc(C)c2nc(C)cc(Nc3ccc(C(=O)NCCO)cc3)c2c1	11.7µM*	-3.2	1.2	10.4µM*
CCc1ccccc1Nc1nn2c(=O)c3ccc(C(=O)NCc4ccccn4)cc3nc2s1	?	-8.0	-3.1	?
COc1ccc(S(=O)(=O)N2CCN(CCc3ccccc3)CC2)cc1	?	-4.7	0.2	11.6%
Cc1onc(-c2c(Cl)cccc2Cl)c1C(=O)c1c[nH]c(C(=O)NCC2CCCO2)c1 (stereo not given)	?	26.5	-0.1	10.4µM*
N#Cc1nc(-c2ccccc2Cl)oc1NCc1ccco1	.	46.6*	21.9*	1.0%
SMILES	Pf growth 96h	Shiga inhibitor	Cycloheximide cs	Pf growth 48h
O=C(O)c1ccc(Cn2cnc3scc(-c4ccccc4)c3c2=O)cc1	34.3%	-5.5	0.5	1.0%
COC(=O)c1[nH]c2ccc(C)cc2c1NC(=O)CN1CCN(Cc2ccccc2)CC1	-16.3%	4.2	0.6	.
Cc1ccccc1Cn1c(=O)n(CCC(=O)NCc2ccc3c(c2)OCO3)c(=O)c2ccccc21	4.65µM*	-9.4	-2.0	.
COc1cc2c(cc1OC)/C(=C/C(=O)c1ccc([N+](=O)[O-])c(C)c1)NCC2	5.22µM*	19.4	1.2	9.28µM*
Cc1cccc(C(=O)Nc2ccc(NC(=O)Cc3ccc(Cl)cc3)cc2)c1	11.7µM*	-5.8	-2.7	15.8%
O=C1CN(S(=O)(=O)c2cccc(Cl)c2Cl)c2ccccc2N1	20.2%	-9.3	-3.8	-2.9%
COc1cc(-c2nnc(SCC(=O)c3ccccc3)o2)cc(OC)c1OC	11.3%	-7.4	14.2	4.3%
CC(=O)Nc1ccc(OC(=O)c2ccccc2N)cc1	1.0%	-52.7	19.2*	6.4%
O=C(Oc1ccc(F)cc1)c1ccc2c(=O)n3c(nc2c1)CCC3	7.6%	.	.	-11.7%
CSCCC(NC(=O)c1ccc([N+](=O)[O-])cc1Cl)C(=O)OC1CCCCC1=O (stereo not given)	-26.8%	-6.9	-3.4	20.8%
CC(C)c1ccc(/C=N/NC(=O)c2ccc(-n3cnnn3)cc2)cc1	4.1%	.	.	-11.9%
CCCN(CC(=O)Nc1ccccc1C)C(=O)c1ccc(S(=O)(=O)N2CCC(C)CC2)cc1	-15.2%	.	.	?
COc1ccc(/C=N/NC(=O)Cc2ccc(Cl)cc2)cc1OC	?	21.4	0.9	2.3%
COc1cccc(C(=O)NCCS(=O)(=O)N2CC(C)CC(C)C2)c1 (stereo not given)	48.9%	.	.	22.5%
O=C1N=c2ccccc2=C1c1sc(Nc2ccc(O)cc2)nc1O	55.0%	64.5*	12.4	27.2%
Cc1ccc(NC(=O)CN(C)C(=O)C2CC(=O)N(Cc3ccccc3)C2)cc1 (stereo not given)	11.3%	-11.1	-1.3	12.8%
COc1ccc(/C=C2\CCc3ccccc3C2=O)cc1O	252.4%	42.2*	21.6*	214.2%
CC(C)c1cc(C(=O)O)c2cnn(C(C)C)c2n1	41.6%	16.4	-1.9	16.3%
c1ccc2c(c1)OCC(c1csc3ncnc(N4CCCCC4)c13)O2 (stereo not given)	?	2.2	0.7	?
Cc1ccc(CN2CCNC(=O)C2CC(=O)N(C)Cc2cnccn2)cc1 (stereo not given)	13.1µM*	35.4	-1.3	27.7%
CC(C)COc1cccc(C(=O)Nc2ccc(CN3CCOCC3)cc2)c1	8.28µM*	16.3	17.1	-27.7%[0.00184 µM]
Cc1ccc(Nc2nc(N)nc(CC#N)n2)cc1	.	45.7*	35.1*	13.3%
CCOc1ccc(C(C(=O)NCC2CCCO2)N(Cc2cccnc2)C(=O)c2snc(C(N)=O)c2N)cc1 (stereo not given)	-4.5%	4.6	-3.6	?
CC(CCc1ccccc1)NS(=O)(=O)c1ccccc1Cl (stereo not given)	2.3%	-14.7	-2.7	?
Cc1cccc(N2CCN(C(=O)C(C)C)CC2)c1C	.	-12.7	-1.1	-13.4%
CCNC(=O)/C=C/c1ccccc1[N+](=O)[O-]	?	4.6	-5.7	22.7%
O=C(Nc1ccc(CN2CCOCC2)cc1)c1ccc(F)cc1	106.8%	59.6*	28.5*	64.9%

Source: PubChem BioAssay (National Center for Advancing Translational Sciences (NCATS))
